Compound activity as filed in PubChem BioAssay.
PNC inhibitor – High Content Assay for Compounds that inhibit the Assembly of the Perinucleolar Compartment. PC3M PTB-GFP, PNC prevalence imaging, 16 h; hits give low values. activity change (PNC), negative = inhibition, % at 10 µM. 3.1% of 140,000 active. AID 2417, 2010;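 active means readout at or below -70, meaning at least 70% loss of cells showing the perinucleolar compartment, a nuclear body marking cancer cells; inconclusive means readout between -30 and a set limit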
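PC3M cells stably expressing PTB-GFP, 750–1000 cells/well, treated 16 h at 37 °C with compound (23 nl of library stock), in duplicate. After paraformaldehyde fixation and Hoechst stain, imaged at 20x; PNC prevalence scored by image analysis.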
HPGD inh – qHTS Assay for Inhibitors of HPGD (15-Hydroxyprostaglandin Dehydrogenase) | 15-hydroxyprostaglandin dehydrogenase [NAD(+)] (Homo sapiens), P15428 | purified HPGD, NADH fluorescence kinetic, PGE2 substrate | Potency, µM, hits mostly inhibitors | 4.3% of 150,000 active
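NADH formation kinetics: reaction with 30 uM PGE2 and 1 mM NAD+ (final), 20 nM enzyme, Tris-HCl pH 8 with Tween 20, after 15 min compound preincubation at room temperature. Fluorescence change, last versus first of five reads.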
ALDH1A1 inh – qHTS Assay for Inhibitors of Aldehyde Dehydrogenase 1 (ALDH1A1) | Aldehyde dehydrogenase 1A1 (Homo sapiens), P00352 | Purified ALDH1A1, NADH fluorescence, propionaldehyde substrate | Potency, µM (top dose mostly 75.3 µM), hits mostly inhibitors | 7.3% of 220,000 active | AID 1030, 2008
Target sequence (P00352 whole entry, looked up): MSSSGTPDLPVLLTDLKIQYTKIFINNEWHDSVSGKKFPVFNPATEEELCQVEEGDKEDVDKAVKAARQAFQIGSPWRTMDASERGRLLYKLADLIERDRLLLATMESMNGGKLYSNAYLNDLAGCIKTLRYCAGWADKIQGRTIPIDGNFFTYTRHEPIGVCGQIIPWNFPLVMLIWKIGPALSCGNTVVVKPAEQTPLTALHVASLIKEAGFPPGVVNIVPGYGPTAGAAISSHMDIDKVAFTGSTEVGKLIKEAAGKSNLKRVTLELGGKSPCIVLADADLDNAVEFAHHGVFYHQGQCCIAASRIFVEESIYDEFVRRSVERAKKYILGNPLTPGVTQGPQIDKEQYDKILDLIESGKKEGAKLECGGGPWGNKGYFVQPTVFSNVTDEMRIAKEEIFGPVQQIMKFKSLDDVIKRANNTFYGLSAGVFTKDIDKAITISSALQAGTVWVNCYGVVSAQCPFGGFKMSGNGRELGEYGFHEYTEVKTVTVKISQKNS
Each line names hits and unclear results; the compound was inactive in the other large screens. An excerpt weighted towards active compounds, which were near 11% of everything screened. Unless noted, the call rests on the fitted dose curve; in most records, active means well fitted inhibition curve with a large enough effect (not every such curve was filed as active); inconclusive means small, poorly fitted or top-dose-only effect, or another doubt; inactive means no such curve, though single readings can be large or run the other way.

O=C1CC(C(=O)Nc2cccc(F)c2)n2ncnc2N1 (stereo not given)	none (no result: PNC inhibitor, HPGD inh)
CCSC[C@@H](N)C(=O)O	none (no result: PNC inhibitor)
CCCCNCc1cc(OCC)c(OCC)cc1Br	none (no result: PNC inhibitor, HPGD inh)
COCc1[nH]nc2c1C1(C(=O)Nc3ccc(F)cc31)C(C#N)=C(N)O2 (stereo not given)	none
Fc1ccccc1CCNc1c2c(nc3ncnn13)CCCC2	none (no result: PNC inhibitor, HPGD inh)
C=CCc1cc(C=O)cc(OC)c1OCc1ccc(C(=O)O)cc1	ALDH1A1 inh 10µM (no result: PNC inhibitor, HPGD inh)
O=C(Nc1nccs1)c1csc2c1CCCC2	HPGD inh 25µM, ALDH1A1 inh inconclusive
OCCNc1ccc(Cl)cc1	none
COc1ccc(-c2nc(-c3ccccc3)c(NC(C)(C)C)o2)cc1	none (no result: PNC inhibitor)
Nc1nonc1C(=O)NCCN=Cc1cc(Cc2ccccc2)cc(Br)c1O	HPGD inh 15.8µM
O=C1C2C=CC=CC2=NC(=S)N1CCN1CCC(=C(c2ccc(F)cc2)c2ccc(F)cc2)CC1 (stereo not given)	none (no result: PNC inhibitor)
Cc1ccc(S(=O)(=O)NCCNC(=O)c2ccccc2)cc1	none
CC(C)Oc1ccc(C(=O)NC(=S)Nc2ccc(CN3CCOCC3)cc2)cc1	ALDH1A1 inh 7.1µM
COc1ccc(OC)c(NC(=O)c2ccc3nc(-c4ccccc4)c(-c4ccccc4)nc3c2)c1	ALDH1A1 inh 10µM
Cn1c(=O)[nH]c(=O)c2c1nc(N1CCCC1)n2CCCSc1nc2ccccc2o1	HPGD inh 28.2µM
CC1CCC(NC(=O)N(CCCl)N=O)CC1 (stereo not given)	ALDH1A1 inh 13µM (no result: PNC inhibitor)
CCOC(=O)c1c(CC(C)C)csc1NC(=O)COC(=O)c1cc(OC)c(OC)cc1[N+](=O)[O-]	none
CCCCCCOc1ccc(N2C(=O)CC(N(CCc3ccc(S(N)(=O)=O)cc3)C(C)=O)C2=O)cc1 (stereo not given)	none (no result: PNC inhibitor, HPGD inh)
COC(=O)[C@@H]1CCCN1C(=O)CCc1nnc(C2CCCCC2)o1	none (no result: PNC inhibitor, HPGD inh)
COC(=O)C1=C(C(=O)OC)[C@@H]2Nc3ccccc3[C@@]23C[C@@H](C(=O)OC)N(C(=O)C2CCC2)C3=N1	none (no result: PNC inhibitor)
CC1=C(C(=O)OC(C)C)C(c2cn(-c3ccccc3)nc2-c2cccs2)NC(=O)N1 (stereo not given)	none
CCC(C)[C@H](NC(=O)Nc1cccc(Br)c1)C(=O)OC (stereo not given in full)	none
CN1C(=O)SC(Nc2cccc3ccccc23)C1=O (stereo not given)	ALDH1A1 inh 28µM
CCn1c(COc2cccc3cccnc23)nnc1SC(F)F	none (no result: PNC inhibitor, HPGD inh)
CCOC(=O)CCCNC(=O)N1CCc2nc(-c3ccccc3)c3c(c2C1)CO[C@@H](C)C3	none (no result: PNC inhibitor)
CN(C)C(=O)CSc1cnc2ccccc2n1	none (no result: PNC inhibitor, HPGD inh)
COc1ccc(N(C(=O)c2cccnc2)S(=O)(=O)c2cccc([N+](=O)[O-])c2)cc1	none (no result: PNC inhibitor, HPGD inh)
Cc1cc(C)cc(N(CCC(=O)Nc2nnc(C3CC3)s2)S(=O)(=O)c2ccc(Cl)cc2)c1	none
O=C(CSc1ccc(-c2cccs2)nn1)N1CCCCCC1	PNC inhibitor inconclusive, HPGD inh 11.2µM
Cc1noc(NS(=O)(=O)c2ccc(NC(=O)C34CC5CC(C3)CC(n3cnc(Br)n3)(C5)C4)cc2)c1C	PNC inhibitor inconclusive
CCCCNC(=O)/C(C#N)=C/c1ccc(C(=O)OC)cc1	none (no result: PNC inhibitor, HPGD inh)
O=C(CSc1nnc2ccccn12)NNC(=O)c1ccc(F)cc1	none (no result: PNC inhibitor, HPGD inh)
O=C1c2ccccc2C(=O)N1CCCSc1nc2ccccc2o1	HPGD inh 20µM, ALDH1A1 inh inconclusive
COCCN(C(=O)Cc1cccs1)C(C(=O)NCc1ccc(OC)cc1)c1ccc(OC)cc1 (stereo not given)	ALDH1A1 inh 2.2µM
Cc1ccc2c(c1)C(c1ccccc1)N(C(=O)c1ccc(Br)o1)CC(=O)N2 (stereo not given)	none
CCOC(=O)N/N=C(\C)c1cccs1	none (no result: PNC inhibitor, HPGD inh)
CCOc1ccc(-n2c(N)c(C(=O)NCc3cccnc3)sc2=S)cc1	HPGD inh 35µM, ALDH1A1 inh inconclusive
CCOc1ccccc1C(=O)Nc1nn[nH]n1	none (no result: PNC inhibitor, HPGD inh)
N#CC(C#N)=C(N)CSc1cccc[n+]1[O-]	none (no result: PNC inhibitor, HPGD inh)
CN(C)C(=O)c1nnc(Cc2ccc(Cl)cc2)o1	none
CCOC(=O)N1CCN(C(=O)Nc2ccc3nc(C)sc3c2)CC1	ALDH1A1 inh inconclusive
NC(=O)C1CCN(c2ccc(C(F)(F)F)cc2[N+](=O)[O-])CC1	none
O.O.O.O.O.O.O.O=S(=O)([O-])[O-].[Co+2]	ALDH1A1 inh inconclusive (no result: PNC inhibitor)
CCCC(=N)C1=C(O)CC(CC(C)SCC)CC1=O (stereo not given)	none
CCC(CO)NC(=O)c1cc2c(s1)CCC2 (stereo not given)	none
CCCCNC(=O)CSc1nc(COc2ccccc2)nc2ccccc12	none (no result: PNC inhibitor, HPGD inh)
CCC(=O)N1CCN(c2ccc(Cl)cc2NC(=O)c2ccc(N3CCCC3)c([N+](=O)[O-])c2)CC1	none
Cc1ccccc1C(=O)NC(=S)Nc1ccc(S(=O)(=O)N(C)c2ccccc2)cc1	ALDH1A1 inh 17.8µM
CC(C)CCCC(C)C1CCC2C3CC(O)[C@@]4(O)CC(O)CC[C@@]4(C)C3CC[C@@]12C (stereo not given in full)	none (no result: PNC inhibitor)
CC1CC(C)CN(S(=O)(=O)c2ccc(C(C)(C)C)cc2)C1 (stereo not given)	none (no result: PNC inhibitor, HPGD inh)
CC(=O)NCCc1nc2ccccc2n1Cc1ccccc1	PNC inhibitor inconclusive
Cc1ccc(NCc2n[nH]c(=S)n2-c2ccccc2)c(C)c1	none (no result: PNC inhibitor, HPGD inh)
NS(=O)(=O)c1cccc(NC(=O)COC(=O)COc2ccc3ccccc3c2)c1	none (no result: PNC inhibitor, HPGD inh)
CC1CCN(c2c(NCC3CCC(C(=O)NCc4ccccc4Cl)CC3)c(=O)c2=O)CC1 (stereo not given)	HPGD inh 15.8µM
N#CC1=C(SCc2ccccc2)NC(=O)CC1c1ccco1 (stereo not given)	ALDH1A1 inh 22µM
O=C(CN(C(=O)c1csnn1)c1cccc2c1CCCC2)NC1CCCC1	none (no result: PNC inhibitor, HPGD inh)
O=C(CCl)N(Cc1ccccc1)c1ccccc1	ALDH1A1 inh 0.079µM (no result: PNC inhibitor, HPGD inh)
Nc1cc2c(cc1O)CCCC2	ALDH1A1 inh 2.24µM (no result: PNC inhibitor, HPGD inh)
O=C(COc1ccccc1Cl)N1CCN(c2ccc([N+](=O)[O-])c(N3CCCCC3)c2)CC1	PNC inhibitor inconclusive, ALDH1A1 inh 1.6µM
CCOCC(=O)N1CCCC(C(=O)OCC)C1 (stereo not given)	PNC inhibitor inconclusive, ALDH1A1 inh 3.5µM
CC(C)CC(=O)Nc1nnc(SCC(=O)Nc2ccc(F)cc2)s1	none (no result: PNC inhibitor, HPGD inh)
O=C1c2ccccc2CN1CCSC(=S)N1CCOCC1	HPGD inh 28µM, ALDH1A1 inh inconclusive
Cn1ncc(Cl)c1C(=O)Nc1cccc(Cl)c1	HPGD inh 13µM, ALDH1A1 inh 7.9µM
CCNc1ccc(S(=O)(=O)N(C)C)cc1NCC(=O)Nc1c(F)cccc1F	ALDH1A1 inh inconclusive
S=C(NCc1ccccc1)NCc1ccc(CNC(=S)NCc2ccccc2)cc1	PNC inhibitor inconclusive
O=C(Nc1cccc(-c2cnc3ccccc3n2)c1)c1ccco1	ALDH1A1 inh 25µM
